# Results reported in PubChem BioAssay (NCI).
# About 79,000 compounds went through this panel and 15% of them were active in at least one assay; those are over-represented in the sample as a whole. A number with no mark means an inactive call. Calls of active or inactive are those of the source. Rule as the data show it: active = growth inhibition above about 70%; inactive = the rest.
# How the values were obtained:
# [1] = NCI Yeast Anticancer Drug Screen. Data for the rad52 strain (AID 147);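 also: 0% = growth of vehicle-treated control cultures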; conditions: S. cerevisiae rad52 mutant growth inhibition, stronger effect = higher value
# Summary of the method: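 Screen used a yeast mutant impaired in DNA repair. After compound exposure, growth was measured. Values reflect inhibition compared with vehicle-treated cells.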
# [2] = NCI Yeast Anticancer Drug Screen. Data for the wt1 strain (AID 149);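 also: 0% = growth of vehicle-treated wt1 cultures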; conditions: S. cerevisiae wt1 strain (SPY 50644) growth inhibition, stronger effect = higher value
# Summary of the method: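 Each compound is tested on wt1 yeast and the loss of growth versus vehicle gives the inhibition value.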
# [3] = NCI Yeast Anticancer Drug Screen. Data for the rad50EPP+ strain (AID 151);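 also: 0% = growth of vehicle-treated control cultures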; conditions: S. cerevisiae rad50 mutant strain, stronger effect = higher value
# Summary of the method: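 Exposing the rad50EPP+ strain to each compound, growth was compared with vehicle-only cultures to give inhibition.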
# [4] = NCI Yeast Anticancer Drug Screen. Data for the mgt1 strain (AID 153); conditions: S. cerevisiae mgt1 mutant growth inhibition, stronger effect = higher value
# Summary of the method: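 Genetically defined yeast (mgt1) treated with compound; inhibition of growth expressed against vehicle-treated controls.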
# [5] = NCI Yeast Anticancer Drug Screen. Data for the rad50 strain (AID 155);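 also: 0% = growth of vehicle-only cultures of the same strain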; conditions: S. cerevisiae rad50 strain growth inhibition, stronger effect = higher value
# Summary of the method: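 Vehicle-treated cultures provide the reference for the growth inhibition reported for compound-exposed, repair-deficient yeast.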
# [6] = NCI Yeast Anticancer Drug Screen. Data for the mec2-1 strain (AID 157); conditions: S. cerevisiae mec2-1 strain, stronger effect = higher value
# Summary of the method: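 Readout is yeast growth inhibition, normalised to vehicle-treated controls, in the mec2-1 strain exposed to compound.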
# [7] = NCI Yeast Anticancer Drug Screen. Data for the rad14 strain (AID 159);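 also: 0% = growth of vehicle-treated control cultures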; conditions: S. cerevisiae rad14 strain growth inhibition, stronger effect = higher value
# Summary of the method: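 Inhibition of growth is reported for a repair-deficient yeast mutant following compound treatment, calculated relative to cultures that received vehicle.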
# [8] = NCI Yeast Anticancer Drug Screen. Data for the sgs1 mgt1 strain (AID 161);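 also: 0% = growth of cultures given vehicle only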; conditions: S. cerevisiae sgs1 mgt1 strain, stronger effect = higher value
# Summary of the method: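 Percent growth inhibition was derived by comparing compound-exposed mutant yeast with vehicle-exposed cultures. The strain carries alterations in DNA damage repair.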
# [9] = NCI Yeast Anticancer Drug Screen. Data for the CLN2oe strain (AID 163);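 also: 0% = growth of vehicle-only control cultures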; conditions: S. cerevisiae CLN2oe strain, stronger effect = higher value
# Summary of the method: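 Values reflect how much compound exposure reduced yeast growth, referenced to vehicle-exposed cells. Assay organism is a strain with a defined genetic change affecting cell-cycle control.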
# [10] = NCI Yeast Anticancer Drug Screen. Data for the cln2 rad14 strain (AID 165);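 also: 0% = growth equal to vehicle treated cultures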; conditions: S. cerevisiae cln2 rad14 strain, stronger effect = higher value
# Summary of the method: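 Relative to vehicle controls, growth inhibition of compound-treated cln2 rad14 yeast was recorded.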
# [11] = NCI Yeast Anticancer Drug Screen. Data for the bub3 strain (AID 167); conditions: S. cerevisiae bub3 mutant strain, stronger effect = higher value
# Summary of the method: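 Mutant yeast screening strain plus compound; vehicle-treated cultures serve as the 0% inhibition reference.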
# [12] = NCI Yeast Anticancer Drug Screen. Data for the wt2 strain (AID 169); conditions: S. cerevisiae wt2 strain growth inhibition, stronger effect = higher value
# Summary of the method: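 Values express reduction in yeast growth under compound treatment, referenced to vehicle-treated cells.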
# [13] = NCI Yeast Anticancer Drug Screen. Data for the mlh1 strain (AID 171);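 also: 0% = growth of vehicle-treated control cultures of the same strain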; conditions: S. cerevisiae mlh1 strain growth inhibition, stronger effect = higher value
# Summary of the method: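 Steps: expose the defined-mutant yeast strain to compound; expose a parallel culture to vehicle; measure growth; express compound effect as inhibition relative to the vehicle culture.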
# [14] = NCI Yeast Anticancer Drug Screen. Data for the sgs1 strain (AID 173);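 also: 0% = growth of vehicle-only control cultures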; conditions: S. cerevisiae sgs1 mutant, stronger effect = higher value
# Summary of the method: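 Treat defined-mutant yeast with compound; measure growth; calculate inhibition relative to vehicle-treated cells.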
# [15] = NCI Yeast Anticancer Drug Screen. Data for the mlh1 rad18 strain (AID 175); conditions: S. cerevisiae mlh1 rad18 strain growth inhibition, stronger effect = higher value
# Summary of the method: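 Test agents were incubated with a yeast strain of defined genotype (DNA damage repair defect). Inhibition of growth was derived by comparison with vehicle-exposed cultures.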
# [16] = NCI Yeast Anticancer Drug Screen. Data for the rad18 strain (AID 177); conditions: S. cerevisiae rad18 mutant growth inhibition, stronger effect = higher value
# Summary of the method: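 A genetically defined yeast mutant impaired in DNA damage repair was treated with test compounds, then its growth was measured against cultures receiving vehicle alone.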
# [17] = at 5.0 µM (retest, dose inferred, filed as 0.5)
# [18] = at 50.0 µM (retest, dose inferred, filed as 5.0)
structure (smiles),measurement,setting,value
Oc1ccc2ccccc2c1CCc1c(O)ccc2ccccc12,growth inhibition,[1]; at 1.2 µM,3%
same,growth inhibition,[1]; at 3.7 µM,14%
same,growth inhibition,[1]; at 11.0 µM,54%
same,growth inhibition,[1]; at 33.0 µM,94% (active)
same,growth inhibition,[1]; at 100.0 µM,85% (active)
same,growth inhibition,[2]; at 1.2 µM,5%
same,growth inhibition,[2]; at 3.7 µM,17%
same,growth inhibition,[2]; at 11.0 µM,19%
same,growth inhibition,[2]; at 33.0 µM,52%
same,growth inhibition,[2]; at 100.0 µM,88% (active)
same,growth inhibition,[3]; at 1.2 µM,28%
same,growth inhibition,[3]; at 3.7 µM,70% (active)
same,growth inhibition,[3]; at 11.0 µM,85% (active)
same,growth inhibition,[3]; at 33.0 µM,86% (active)
same,growth inhibition,[3]; at 100.0 µM,83% (active)
same,growth inhibition,[4]; at 1.2 µM,2%
same,growth inhibition,[4]; at 3.7 µM,6%
same,growth inhibition,[4]; at 11.0 µM,60%
same,growth inhibition,[4]; at 33.0 µM,95% (active)
same,growth inhibition,[4]; at 100.0 µM,87% (active)
same,growth inhibition,[5]; at 1.2 µM,5%
same,growth inhibition,[5]; at 3.7 µM,13%
same,growth inhibition,[5]; [17],15%
same,growth inhibition,[5]; at 11.0 µM,68%
same,growth inhibition,[5]; at 33.0 µM,93% (active)
same,growth inhibition,[5]; [18],94% (active)
same,growth inhibition,[5]; at 50.0 µM,95.1% (active)
same,growth inhibition,[5]; at 100.0 µM,86% (active)
same,growth inhibition,[6]; at 1.2 µM,7%
same,growth inhibition,[6]; at 3.7 µM,15%
same,growth inhibition,[6]; [17],-6%
same,growth inhibition,[6]; at 11.0 µM,95% (active)
same,growth inhibition,[6]; at 33.0 µM,96% (active)
same,growth inhibition,[6]; [18],95% (active)
same,growth inhibition,[6]; at 50.0 µM,96.5% (active)
same,growth inhibition,[6]; at 100.0 µM,90% (active)
same,growth inhibition,[7]; at 1.2 µM,3%
same,growth inhibition,[7]; at 3.7 µM,8%
same,growth inhibition,[7]; at 11.0 µM,28%
same,growth inhibition,[7]; at 33.0 µM,89% (active)
same,growth inhibition,[7]; at 100.0 µM,85% (active)
same,growth inhibition,[8]; [17],41%
same,growth inhibition,[8]; [18],94% (active)
same,growth inhibition,[8]; at 50.0 µM,95% (active)
same,growth inhibition,[9]; at 1.2 µM,7%
same,growth inhibition,[9]; at 3.7 µM,4%
same,growth inhibition,[9]; at 11.0 µM,97% (active)
same,growth inhibition,[9]; at 33.0 µM,92% (active)
same,growth inhibition,[9]; at 100.0 µM,82% (active)
same,growth inhibition,[10]; [17],6%
same,growth inhibition,[10]; [18],92% (active)
same,growth inhibition,[10]; at 50.0 µM,88.2% (active)
same,growth inhibition,[11]; at 1.2 µM,-1%
same,growth inhibition,[11]; at 3.7 µM,2%
same,growth inhibition,[11]; [17],45%
same,growth inhibition,[11]; at 11.0 µM,98% (active)
same,growth inhibition,[11]; at 33.0 µM,93% (active)
same,growth inhibition,[11]; [18],94% (active)
same,growth inhibition,[11]; at 50.0 µM,94.9% (active)
same,growth inhibition,[11]; at 100.0 µM,86% (active)
same,growth inhibition,[12]; at 1.2 µM,7%
same,growth inhibition,[12]; at 3.7 µM,16%
same,growth inhibition,[12]; at 11.0 µM,38%
same,growth inhibition,[12]; at 33.0 µM,66%
same,growth inhibition,[12]; at 100.0 µM,87% (active)
same,growth inhibition,[13]; at 1.2 µM,5%
same,growth inhibition,[13]; at 3.7 µM,8%
same,growth inhibition,[13]; at 11.0 µM,79% (active)
same,growth inhibition,[13]; at 33.0 µM,94% (active)
same,growth inhibition,[13]; at 100.0 µM,90% (active)
same,growth inhibition,[14]; at 1.2 µM,7%
same,growth inhibition,[14]; at 3.7 µM,19%
same,growth inhibition,[14]; at 11.0 µM,51%
same,growth inhibition,[14]; at 33.0 µM,92% (active)
same,growth inhibition,[14]; at 100.0 µM,88% (active)
same,growth inhibition,[15]; [17],55%
same,growth inhibition,[15]; [18],92% (active)
same,growth inhibition,[15]; at 50.0 µM,95.2% (active)
same,growth inhibition,[16]; at 1.2 µM,5%
same,growth inhibition,[16]; at 3.7 µM,15%
same,growth inhibition,[16]; at 11.0 µM,46%
same,growth inhibition,[16]; at 33.0 µM,91% (active)
same,growth inhibition,[16]; at 100.0 µM,85% (active)
O=C1Nc2ccc(Br)cc2C1=Nc1ccc2c(c1)OCO2,growth inhibition,[1]; at 1.2 µM,10%
same,growth inhibition,[1]; at 3.7 µM,8%
same,growth inhibition,[1]; at 11.0 µM,3%
same,growth inhibition,[1]; at 33.0 µM,10%
same,growth inhibition,[1]; at 100.0 µM,2%
same,growth inhibition,[2]; at 1.2 µM,-12%
same,growth inhibition,[2]; at 3.7 µM,-3%
same,growth inhibition,[2]; at 11.0 µM,-12%
same,growth inhibition,[2]; at 33.0 µM,-12%
same,growth inhibition,[2]; at 100.0 µM,2%
same,growth inhibition,[3]; at 1.2 µM,-34%
same,growth inhibition,[3]; at 3.7 µM,-37%
same,growth inhibition,[3]; at 11.0 µM,-45%
same,growth inhibition,[3]; at 33.0 µM,-35%
same,growth inhibition,[3]; at 100.0 µM,-48%
same,growth inhibition,[4]; at 1.2 µM,-9%
same,growth inhibition,[4]; at 3.7 µM,-32%
same,growth inhibition,[4]; at 11.0 µM,-15%
same,growth inhibition,[4]; at 33.0 µM,-15%
same,growth inhibition,[4]; at 100.0 µM,-30%
same,growth inhibition,[5]; at 1.2 µM,-29%
same,growth inhibition,[5]; at 3.7 µM,-26%
same,growth inhibition,[5]; [17],47%
same,growth inhibition,[5]; at 11.0 µM,-27%
same,growth inhibition,[5]; at 33.0 µM,-27%
same,growth inhibition,[5]; [18],60%
same,growth inhibition,[5]; at 50.0 µM,-9.9%
same,growth inhibition,[5]; at 100.0 µM,-10%
same,growth inhibition,[6]; at 1.2 µM,-59%
same,growth inhibition,[6]; at 3.7 µM,-27%
same,growth inhibition,[6]; [17],41%
same,growth inhibition,[6]; at 11.0 µM,-54%
same,growth inhibition,[6]; at 33.0 µM,-58%
same,growth inhibition,[6]; [18],56%
same,growth inhibition,[6]; at 50.0 µM,-5.95%
same,growth inhibition,[6]; at 100.0 µM,-40%
same,growth inhibition,[7]; at 1.2 µM,-38%
same,growth inhibition,[7]; at 3.7 µM,-29%
same,growth inhibition,[7]; at 11.0 µM,-32%
same,growth inhibition,[7]; at 33.0 µM,-21%
same,growth inhibition,[7]; at 100.0 µM,-33%
same,growth inhibition,[8]; [17],-12%
same,growth inhibition,[8]; [18],8%
same,growth inhibition,[8]; at 50.0 µM,9.4%
same,growth inhibition,[9]; at 1.2 µM,13%
same,growth inhibition,[9]; at 3.7 µM,15%
same,growth inhibition,[9]; at 11.0 µM,16%
same,growth inhibition,[9]; at 33.0 µM,17%
same,growth inhibition,[9]; at 100.0 µM,21%
same,growth inhibition,[10]; [17],32%
same,growth inhibition,[10]; [18],26%
same,growth inhibition,[10]; at 50.0 µM,7.55%
same,growth inhibition,[11]; at 1.2 µM,-26%
same,growth inhibition,[11]; at 3.7 µM,-22%
same,growth inhibition,[11]; [17],30%
same,growth inhibition,[11]; at 11.0 µM,-17%
same,growth inhibition,[11]; at 33.0 µM,2%
same,growth inhibition,[11]; [18],73% (active)
same,growth inhibition,[11]; at 50.0 µM,52.5%
same,growth inhibition,[11]; at 100.0 µM,86% (active)
same,growth inhibition,[12]; at 1.2 µM,0%
same,growth inhibition,[12]; at 3.7 µM,-21%
same,growth inhibition,[12]; at 11.0 µM,-22%
same,growth inhibition,[12]; at 33.0 µM,-34%
same,growth inhibition,[12]; at 100.0 µM,-27%
same,growth inhibition,[13]; at 1.2 µM,-8%
same,growth inhibition,[13]; at 3.7 µM,-13%
same,growth inhibition,[13]; at 11.0 µM,-24%
same,growth inhibition,[13]; at 33.0 µM,-30%
same,growth inhibition,[13]; at 100.0 µM,-27%
same,growth inhibition,[14]; at 1.2 µM,-31%
same,growth inhibition,[14]; at 3.7 µM,-21%
same,growth inhibition,[14]; at 11.0 µM,-30%
same,growth inhibition,[14]; at 33.0 µM,-37%
same,growth inhibition,[14]; at 100.0 µM,-27%
same,growth inhibition,[15]; [17],33%
same,growth inhibition,[15]; [18],54%
same,growth inhibition,[15]; at 50.0 µM,6.7%
same,growth inhibition,[16]; at 1.2 µM,-36%
same,growth inhibition,[16]; at 3.7 µM,-34%
same,growth inhibition,[16]; at 11.0 µM,-42%
same,growth inhibition,[16]; at 33.0 µM,-44%
same,growth inhibition,[16]; at 100.0 µM,-29%
